Reference: PubChem BioAssay (NCI)
About 83,000 compounds went through this panel and 20% of them were active in at least one assay; those are over-represented in the sample as a whole.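 The test compound was applied at a single concentration to cells in 96-well plates for 48 hours, and percent growth was recorded.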 Values without a mark were called inactive. The source made the active and inactive calls. How the source made its calls: active means growth percent below 10; inactive means the rest.

Key:
Assay in all cases: NCI-60 one-dose screen, 48 h (100 = growth as untreated, 0 = no growth, -100 = all killed)
Conditions in all cases: 10 µM unless noted
NCI-H23 lung = test system: NCI-H23 lung
NCI-H226 lung = test system: NCI-H226 lung
NCI-H322M lung = test system: NCI-H322M lung
HOP-62 NSCLC = test system: HOP-62 NSCLC
NCI-H460 lung = test system: NCI-H460 lung
HOP-92 NSCLC = test system: HOP-92 NSCLC
NCI-H522 lung = test system: NCI-H522 lung
A549/ATCC NSCLC = test system: A549/ATCC NSCLC
786-0 renal = test system: 786-0 renal
COLO 205 colon = test system: COLO 205 colon

Row | SMILES | growth (NCI-H23 lung) | growth (NCI-H226 lung) | growth (NCI-H322M lung) | growth (HOP-62 NSCLC) | growth (NCI-H460 lung) | growth (HOP-92 NSCLC) | growth (NCI-H522 lung) | growth (A549/ATCC NSCLC) | growth (786-0 renal) | growth (COLO 205 colon)
1 | O=C1/C(=C/c2ccc([N+](=O)[O-])cc2)SC(=Nc2ccccc2)N1Nc1ccccc1 | 60.5% | 85.1% | 60.9% | 97.1% | 50.9% | 108% | 58.1% | 71.5% | 66.4% | 92.6%
2 | Oc1ccc(CSc2nnc(-c3ccccc3)o2)c2cccnc12 | 27.8% | 51.2% | 25.7% | 13.8% | 2.23% (active) | -3.86% (active) | 22.6% | 17.6% | 24.5% | 98.9%
3 | COc1c([C@@H](CC(C)C)OC(C)=O)ccc2c1C(=O)OCc1cc(C)cc(O)c1O2 | 23.7% | 43.5% | 54.3% | 24.5% | 8.61% (active) | 3.04% (active) | 20.2% | 13.6% | 80.5% | 9.55% (active)
4 | O=C(NCCCNc1cc(-c2cn(-c3ccccc3)nc2-c2cccc(O)c2)ccn1)Nc1ccc(F)cc1 | 26.3% | 32.6% | 35.3% | 24% | 21.4% | -11.5% (active) | 1.7% (active) | 29.2% | -39.4% (active) | -39.4% (active)
5 | COc1ccc(-c2nnc(SCc3ccc(O)c4ncccc34)o2)cc1 | 38.2% | 63.7% | 49.3% | 32.2% | 14.9% | -2.2% (active) | 27.2% | 41.2% | 38.2% | 102%
6 | COc1ccc([C@@H]2[C@@H](O)C(=O)N2c2cc(OC)c(OC)c(OC)c2)cc1 | 25.6% | -7.75% (active) | 43.1% | 22.7% | 3.07% (active) | -1.78% (active) | -21.2% (active) | 23.3% | 19.2% | -78.7% (active)
7 | O=C(/C=C1\C=CN(CCCCF)c2ccccc21)n1ccc2ccccc21 | 98.5% | 91.9% | 93.3% | 93% | 113% | 90.9% | 94.7% | 104% | 107% | 96.6%
8 | O=C(Nc1ccccc1)Nc1nc2ccc([N+](=O)[O-])cc2s1 | 0.812% (active) | 0.421% (active) | 10% | 8.52% (active) | 4.82% (active) | -22.2% (active) | 3.38% (active) | 8.07% (active) | 14.1% | -26.1% (active)
9 | O=C(C[n+]1ccnc2ccccc21)c1ccc(O)c(O)c1 | 63.8% | 71.1% | 90.8% | 90.7% | 70.9% | 64.8% | -5% (active) | 87.1% | 44.3% | 30.8%
10 | C=CCn1c(SCC(=O)Nc2cccc(C(=O)/C=C/c3ccc(Cl)cc3)c2)nc2ccccc2c1=O | 92.3% | 102% | 95.6% | 113% | 95.4% | 88.7% | 81.8% | 85.7% | 98.2% | 112%
11 | Nc1nc(-c2cccc([N+](=O)[O-])c2)c(N=Nc2ccccc2[N+](=O)[O-])s1 | 3.8% (active) | 4.17% (active) | 76.7% | -36.1% (active) | 39.5% | -28.4% (active) | 26.4% | 36.1% | -66.4% (active) | 93.7%
12 | C#C[C@]1(O)CC[C@H]2[C@@H]3CC=C4c5sc(-c6ccc(OC)cc6)nc5CC[C@]4(C)[C@H]3CC[C@@]21C | 73.7% | 69.3% | 74.5% | 70.8% | 43.5% | 102% | 80.6% | 74.7% | 16.8% | 81.9%
13 | COC(=O)[C@@]1(C)CC[C@]2(C)CC[C@]3(C)C(=CC(=O)[C@@H]4[C@@]5(C)Cc6c(n(CC#CCN7CCN(C)CC7)c7ccccc67)C(C)(C)[C@@H]5CC[C@]43C)[C@@H]2C1 | 84.7% | 98.5% | 91.5% | 113% | 22.4% | 83% | 100% | 69.4% | 67.8% | 94.2%
14 | CCOC(=O)c1c(NCC(=O)Nc2cccc([N+](=O)[O-])c2)sc2c1CCCC2 | -70.8% (active) | -58.1% (active) | -29.2% (active) | -48.4% (active) | -51.5% (active) | -24.7% (active) | -67% (active) | -13.8% (active) | -32% (active) | -56.2% (active)
15 | O=C(NNc1nc2cc(F)ccc2n2cncc12)c1cnccn1 | 37.4% | 44.6% | 25.4% | 36.1% | 4.66% (active) | 63.7% | 24.3% | 22.2% | 10% | 19.5%
16 | Cc1[nH]nc2ccc(-c3nc4cnc(N5CCN(C)CC5)cn4c3Nc3ccc(F)cc3Br)cc12 | 80.4% | 87.9% | 63.3% | 67.1% | 69.6% | 61.5% | 67.6% | 58.7% | 4.67% (active) | 36.7%
17 | CCN(CC)c1ccc2cc(C(=O)NCCOCCOCCOCCn3cc(CCC(=O)Nc4ccc(C(=O)c5ccc(NC(=O)OC(C)(C)C)cc5)cc4)nn3)c(=O)oc2c1 | 61.7% | 20.3% | 74.5% | 53.5% | 78.9% | 85.7% | 28.4% | 73.1% | 73.2% | 38.2%
18 | Cc1nn(-c2ccccc2)cc1/C=N/Nc1nc(Nc2ccccc2)nc(Nc2ccc(S(N)(=O)=O)cc2)n1 | -14.9% (active) | -59.2% (active) | 9.11% (active) | 9.43% (active) | -35.9% (active) | -13% (active) | 0.777% (active) | -28.7% (active) | -47.6% (active) | -22% (active)
19 | Cc1ccc(C2CC(c3ccc(Nc4nc(NCCO)nc(Nc5ccc(Cl)cc5)n4)cc3)=Nc3c(N)nc(N)nc3N2)cc1 (stereo not given) | -81.8% (active) | 49.7% | -89.8% (active) | -86.4% (active) | -84.8% (active) | 53.4% | -69.4% (active) | 57.9% | -91.9% (active) | 29.9%
20 | O=C1[C@@H]2Cc3c([nH]c4ccccc34)[C@H](c3c(Cl)cccc3Cl)N2C(=O)CN1C1CCN(Cc2c(F)cccc2F)CC1 | 92.9% | 78.7% | 89.1% | 92.9% | 55.6% | 75.9% | 93% | 92.3% | 99.2% | 90.6%
21 | C#C[C@]1(O)CC[C@H]2[C@@H]3CC=C4c5sc(Nc6ccncc6)nc5CC[C@]4(C)[C@H]3CC[C@@]21C | 2.43% (active) | -4.76% (active) | 31.7% | -42.3% (active) | 4.53% (active) | 4.3% (active) | -37% (active) | -14.7% (active) | -60.2% (active) | -46.9% (active)
22 | O=C(COc1cccc2cccnc12)Nc1ccc(C(=O)/C=C/c2ccc(Cl)cc2)cc1 | 89.2% | 94.6% | 99.1% | 108% | 102% | 108% | 85.2% | 85.4% | 99% | 108%
23 | COc1ccc(Cn2cc3c(c2-c2ccccc2)CCCc2cnoc2-3)cc1[N+](=O)[O-] | 74.8% | 66.6% | 96.2% | 68.6% | 56.4% | 62.7% | 58.2% | 66.7% | 87.6% | 46.8%
24 | C=CCn1c(SCC(=O)Nc2cccc(C(=O)/C=C/c3ccc(C)cc3)c2)nc2ccccc2c1=O | 81.3% | 92.6% | 92.1% | 113% | 94.8% | 103% | 83.8% | 82.3% | 98.9% | 109%
25 | O=C(CCCCCCN1CC(=O)N2[C@@H](c3cccc(Cl)c3)c3[nH]c4ccccc4c3C[C@H]2C1=O)NO | 71.3% | 102% | 66.4% | 51.9% | 43.1% | 44.5% | 19.2% | 79.6% | 79% | 36.9%
26 | CCOC(=O)c1c(NCC(=O)Nc2ccc(Br)cc2)sc2c1CCCC2 | 26.3% | 40.7% | 85.6% | 69.2% | 68.9% | 67.7% | -48.8% (active) | 73.2% | 21.2% | 33.3%
